Reference: PubChem BioAssay (Tox21)
Inconclusive results are not listed. The source made the active and inactive calls. Unless noted, calls come from the whole dose curve; as a rule, active = well fitted curve in the direction sought with a large enough effect in the repeat runs; inconclusive = weak or mixed curves; inactive = no such curve, though single readings can be large; an effect the other way counts as inactive or inconclusive.

Key:
[1] = target: Luciferin 4-monooxygenase (Photinus pyralis) (UniProt P08659); assay: qHTS assay to identify small molecule inhibitors of firefly luciferase (AID 1224835); note: nearly all actives have a fitted effect of over 25% in size; note: potency is the fitted concentration of half-maximal effect
Procedure, shortened: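 Biochemical qHTS: compounds run as interplate titrations against purified firefly enzyme, with D-luciferin and ATP each at its KM concentration. Light output recorded by CCD imaging.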

[2] = qHTS assay to identify small molecule agonists of the constitutive androstane receptor (CAR) signaling pathway - cell viability counter screen (AID 1224836); note: nearly all actives have a fitted effect of over 45% in size; note: potency is the fitted concentration of half-maximal effect
Procedure, shortened: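 HepG2 cells stably carrying hCAR and a CYP2B6-2.2kb reporter were plated 4 h, then given compounds at 15 concentrations plus PK11195 (final 0.75 uM). After 23 h at 37 C, viability was read by CellTiter-Fluor fluorescence.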

[3] = qHTS assay to identify small molecule antagonists of the constitutive androstane receptor (CAR) signaling pathway - cell viability counter screen (AID 1224837); note: nearly all actives have a fitted effect of over 45% in size; note: potency is the fitted concentration of half-maximal effect
Procedure, shortened: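 HepG2 cells stably carrying hCAR and CYP2B6-2.2kb reporter, stimulated with 50 nM CITCO and compounds at 15 concentrations for 23 h at 37 C. Viability measured by CellTiter-Fluor fluorescence.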

[4] = qHTS RealTime-Glo MT Cell Viability Assay in HepG2 cells - 24 hour (AID 1224867); note: nearly all actives have a fitted effect of over 50% in size; note: potency is the fitted concentration of half-maximal effect
Procedure, shortened: (§1)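 HepG2 cells were seeded at 600 cells/well together with NanoLuc luciferase and a cell-permeant prosubstrate, preincubated 5 h at 37 C/5% CO2, then pin-dosed with compounds in DMSO. Nonlytic luminescence from viable cells was read at each time point.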

[5] = qHTS RealTime-Glo MT Cell Viability Assay in HEK293 cells - 32 hour (AID 1224868); note: nearly all actives have a fitted effect of over 50% in size; note: potency is the fitted concentration of half-maximal effect
Procedure, shortened: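 HEK293 cells were seeded at 600 cells/well together with NanoLuc luciferase and cell-permeant prosubstrate, preincubated 5 h at 37 C/5% CO2, then given compound in DMSO by pintool. Luminescence from viable-cell prosubstrate reduction was read repeatedly over 40 h.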

[6] = A CellTox Green Cytotoxicity Assay to monitor cytotoxicity in HepG2 cells - 24 hour (AID 1224878); note: nearly all actives have a fitted effect of over 45% in size; note: potency is the fitted concentration of half-maximal effect
Procedure, shortened: (§2)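 HepG2 cells, 600/well, preincubated 5 h with CellTox Green dye, then exposed to Tox21 compounds in DMSO at 37 C for up to 40 h. Dead-cell DNA fluorescence read at the indicated time point.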

[7] = A CellTox Green Cytotoxicity Assay to monitor cytotoxicity in HepG2 cells - 40 hour (AID 1224879); note: nearly all actives have a fitted effect of over 40% in size; note: potency is the fitted concentration of half-maximal effect
Procedure, shortened: as §2

[8] = A CellTox Green Cytotoxicity Assay to monitor cytotoxicity in HepG2 cells - 32 hour (AID 1224883); note: nearly all actives have a fitted effect of over 50% in size; note: potency is the fitted concentration of half-maximal effect
Procedure, shortened: as §2

[9] = A CellTox Green Cytotoxicity Assay to monitor cytotoxicity in HEK293 cells - 8 hour (AID 1224884); note: nearly all actives have a fitted effect of over 35% in size; note: potency is the fitted concentration of half-maximal effect
Procedure, shortened: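 HEK293 cells, 600/well, were preincubated 5 hours and then exposed to compounds at 37 C for up to 40 hours. A cell-impermeant cyanine dye staining dead-cell DNA was read by fluorescence at 0, 8, 16, 24, 32 and 40 h time points.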

[10] = qHTS RealTime-Glo MT Cell Viability Assay in HepG2 cells - 16 hour (AID 1224885); note: nearly all actives have a fitted effect of over 50% in size; note: potency is the fitted concentration of half-maximal effect
Procedure, shortened: as §1

[11] = qHTS assay to identify small molecule antagonists of the sonic hedgehog signaling (Shh) pathway - cell viability counter screen (AID 1259367); note: nearly all actives have a fitted effect of over 55% in size; note: potency is the fitted concentration of half-maximal effect
Procedure, shortened: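 NIH/3T3-derived Gli1-Luc reporter cells, 2,000/well, plated 4 hr before compound addition, then stimulated with conditioned medium for 24 hr at 37C. Viability measured in the same wells by CellTiter-Fluor fluorescence, reagent added at 23 hr for 1 hr.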

[12] = target: Cytochrome P450 2C9 (Homo sapiens) (UniProt P11712); assay: Cytochrome P450 Family 2 Subfamily C Member 9 (CYP2C9) small molecule antagonists: luciferase reporter qHTS assay (AID 1671198)
Procedure, shortened: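 P450-Glo proluciferin substrate with CYP2C9 enzyme; 10 min RT preincubation, then NADPH regeneration 1 h at 37C; luciferin detection reagent 20 min RT, luminescence in relative luminescence units.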

[13] = qHTS assay to identify small molecule agonists of H2AX (AID 1224845; active = well fitted activation curve with a large enough effect in the signal ratio in the repeat runs, not every such curve was filed as active; the % refers to the signal ratio; note: % is set by controls: 0 for no effect and ±100 for the full control effect)
Procedure, shortened: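 Wild-type CHO-K1 cells, plated overnight, exposed 3hr at 37C to 15 concentrations (0.76% DMSO final). Lysed, then HTRF anti-pH2AX (S139) cryptate and anti-H2AX-d2 antibodies, 24 hr room temperature; 665/620 nm emission read.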

[14] = qHTS assay to test for compound auto fluorescence at 535 nm (green) in HepG2 cells (AID 720675); note: % is set by controls: 0 for no effect and ±100 for the full control effect
[15] = qHTS assay to test for compound auto fluorescence at 590 nm (red) in HEK293 cells (AID 720679); note: % is set by controls: 0 for no effect and ±100 for the full control effect
Procedure, shortened: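 HEK293 cells (2,000/well, medium with 10% dialyzed FBS) attached for 4-5 hr at 37C, received 23 nL compound and were incubated overnight at 37C, 5% CO2. Red fluorescence was then read at 540/590nm Ex/Em, referenced to Rose Bengal sodium.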

[16] = qHTS assay to test for compound auto fluorescence at 535 nm (green) in HEK293 cells (AID 720680); note: % is set by controls: 0 for no effect and ±100 for the full control effect
[17] = qHTS assay to test for compound auto fluorescence at 590 nm (red) in HepG2 cell free culture (AID 720684); note: % is set by controls: 0 for no effect and ±100 for the full control effect
Procedure, shortened: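 Compound was pinned into wells holding MEM with 10% FBS and no cells, and red fluorescence was read at Ex/Em 540/590 nm. Signal is expressed as auto fluorescence equivalency relative to Rose Bengal sodium.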

[18] = qHTS assay to test for compound auto fluorescence at 460 nm (blue) in HepG2 cell free culture (AID 720685); note: % is set by controls: 0 for no effect and ±100 for the full control effect
Procedure, shortened: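 Compound (23 nL) or DMSO pinned into cell-free MEM with 10% FBS; blue fluorescence read at 405/460 nm excitation/emission, expressed as auto-fluorescence equivalency to triamterene.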

[19] = qHTS assay to test for compound auto fluorescence at 535 nm (green) in HepG2 cell free culture (AID 720686); note: % is set by controls: 0 for no effect and ±100 for the full control effect
[20] = qHTS assay for small molecules that induce genotoxicity in human embryonic kidney cells expressing luciferase-tagged ATAD5 (AID 651632); note: % is set by controls: 0 for no effect and ±100 for the full control effect; nearly all actives have a fitted effect of over 15% in size
Procedure, shortened: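 HEK293T cells carrying luciferase-tagged ATAD5 were given compound or DMSO vehicle and incubated 16 hr at 37C, 5% CO2. Luciferase activity was read after 30 min at room temperature with Amplite; a rise signals genotoxic stress.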

Sequence of Luciferin 4-monooxygenase (Photinus pyralis) (P08659 whole entry, looked up): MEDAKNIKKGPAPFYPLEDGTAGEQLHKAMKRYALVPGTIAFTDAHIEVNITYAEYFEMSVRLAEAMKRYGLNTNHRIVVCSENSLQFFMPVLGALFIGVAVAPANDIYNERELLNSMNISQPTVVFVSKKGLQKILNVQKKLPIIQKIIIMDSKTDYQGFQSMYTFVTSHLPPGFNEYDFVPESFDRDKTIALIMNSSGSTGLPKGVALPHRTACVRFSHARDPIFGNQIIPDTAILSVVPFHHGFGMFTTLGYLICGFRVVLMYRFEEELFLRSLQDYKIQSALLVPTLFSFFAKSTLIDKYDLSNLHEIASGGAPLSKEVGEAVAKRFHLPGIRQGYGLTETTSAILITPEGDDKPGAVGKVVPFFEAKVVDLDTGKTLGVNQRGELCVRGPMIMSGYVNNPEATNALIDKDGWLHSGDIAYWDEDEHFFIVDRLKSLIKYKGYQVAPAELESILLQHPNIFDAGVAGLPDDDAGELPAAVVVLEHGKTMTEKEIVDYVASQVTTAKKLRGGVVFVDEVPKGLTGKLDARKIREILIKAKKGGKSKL
Sequence of Cytochrome P450 2C9 (Homo sapiens) (P11712 whole entry, looked up): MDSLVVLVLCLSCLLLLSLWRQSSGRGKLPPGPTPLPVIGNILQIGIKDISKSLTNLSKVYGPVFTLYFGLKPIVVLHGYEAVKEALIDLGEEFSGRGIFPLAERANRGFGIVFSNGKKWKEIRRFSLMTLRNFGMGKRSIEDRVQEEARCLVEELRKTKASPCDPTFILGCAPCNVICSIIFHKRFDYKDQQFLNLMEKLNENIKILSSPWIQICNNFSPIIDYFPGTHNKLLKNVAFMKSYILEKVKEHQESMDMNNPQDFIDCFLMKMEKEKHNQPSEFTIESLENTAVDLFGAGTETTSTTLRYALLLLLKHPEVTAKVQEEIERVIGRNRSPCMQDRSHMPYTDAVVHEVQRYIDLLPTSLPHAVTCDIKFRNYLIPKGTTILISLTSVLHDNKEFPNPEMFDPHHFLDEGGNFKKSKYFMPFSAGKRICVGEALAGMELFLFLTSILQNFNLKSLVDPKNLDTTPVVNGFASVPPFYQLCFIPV

O=S(=O)(C(Cl)(Cl)Cl)C(Cl)(Cl)Cl
active: Potency [1] 20 µM | Potency [2] 54.5 µM | Potency [3] 30.6 µM | Potency [4] 38.9 µM | Potency [5] 9.77 µM | Potency [6] 27.5 µM | Potency [7] 19.5 µM | Potency [8] 24.5 µM | Potency [9] 24.5 µM | Potency [10] 38.9 µM | Potency [11] 54.5 µM | Potency [12] 11.2 µM

CCc1cccc(CC)c1N
inactive: Potency [13]

Nc1ccc([N+](=O)[O-])cc1
inactive: Potency [14] | outcome [15] | Potency [16] | outcome [17] | Potency [18] | Potency [19] | Potency [13] | Potency [4] | Potency [10]
active: Potency [3] 30.6 µM | Potency [5] 38.9 µM | Potency [6] 43.6 µM | Potency [7] 43.6 µM | Potency [8] 43.6 µM | Potency [12] 25.2 µM

CO/C=C(/C(=O)OC)c1ccccc1Oc1cc(Oc2ccccc2C#N)ncn1
active: Potency [5] 23.3 µM | Potency [11] 58.1 µM | Potency [12] 7.45 µM
inactive: Potency [20] | Potency [14] | outcome [15] | Potency [16] | outcome [17] | Potency [18] | Potency [19] | Potency [1] | Potency [6] | Potency [7] | Potency [8] | Potency [9]

Cc1ccc2nc3sc(=O)sc3nc2c1
inactive: viability change, negative = cytotoxic [2] 1.63% [at 19 µM] | activity change, negative = cytotoxicity [3] 11.8% [at 19 µM] | activation (H2AX phosphorylation) [13] -0.108% [at 31.6 µM] | activity change, negative = cytotoxicity [4] -4.88% [at 15.8 µM] | activity change, negative = cytotoxic [5] 8.73% [at 15.8 µM] | cytotoxicity [6] -2.5% [at 15.8 µM] | cytotoxicity increase [7] -2.41% [at 15.8 µM] | cytotoxicity increase [8] -5.02% [at 15.8 µM] | cytotoxicity increase [9] 4.71% [at 15.8 µM] | activity change, negative = cytotoxic [10] 0.198% [at 15.8 µM]

O=C1C(I)=CC(=C(c2cc(I)c(O)c(I)c2)c2ccccc2C(=O)O)C=C1I
inactive: Potency [20] | Potency [14] | outcome [15] | Potency [16] | outcome [17] | Potency [18] | Potency [19] | Potency [2] | Potency [3] | Potency [13] | Potency [4] | Potency [5] | Potency [6] | Potency [7] | Potency [8] | Potency [9] | Potency [10] | Potency [11]
active: Potency [12] 3.89 µM

Cc1nnc2n1-c1sc(CCc3ccc(CC(C)C)cc3)cc1C(c1ccccc1Cl)=NC2C (configuration not stated)
inactive: Potency [20] | Potency [14] | outcome [15] | Potency [16] | outcome [17] | Potency [18] | Potency [19] | Potency [1] | Potency [9] | Potency [11]
active: Potency [5] 9.52 µM | Potency [12] 27.5 µM

Cc1cc(C(C)(C)c2ccc(O)c(C)c2)ccc1O
active: Potency [5] 23.4 µM | Potency [11] 46.2 µM | Potency [12] 5.37 µM
inactive: Potency [20] | Potency [14] | outcome [15] | Potency [16] | outcome [17] | Potency [18] | Potency [19] | Potency [1] | Potency [13] | Potency [4] | Potency [10]

CCCCC(CC)COC(=O)c1ccc(C(=O)OCC(CC)CCCC)cc1 (configuration not stated)
inactive: Potency [13]

ClC(Cl)=C(c1ccc(Cl)cc1)c1ccccc1Cl
inactive: Potency [1] | Potency [2] | Potency [3] | Potency [4] | Potency [10] | Potency [11]
active: Potency [12] 25.2 µM

C[C@]12CC[C@@H](O)C[C@@H]1CC[C@@H]1[C@@H]2CC[C@]2(C)C(=O)CC[C@@H]12
active: Potency [5] 24.5 µM
inactive: Potency [2] | Potency [3] | Potency [13] | Potency [4] | Potency [6] | Potency [7] | Potency [8] | Potency [9] | Potency [10] | Potency [11]

COc1ccc(C(c2ccc(OC)cc2)C(Cl)(Cl)Cl)cc1
inactive: Potency [20] | Potency [14] | outcome [15] | Potency [16] | outcome [17] | Potency [18] | Potency [19] | Potency [2] | Potency [3] | Potency [6] | Potency [7] | Potency [8]
active: Potency [5] 48.7 µM | Potency [12] 1.82 µM

Brc1cc(Br)cc(Br)c1
inactive: Potency [13]

OC(Cc1ccccc1Cl)(Cn1[nH]cnc1=S)C1(Cl)CC1 (configuration not stated)
active: Potency [12] 0.894 µM
inactive: Potency [2] | Potency [3] | Potency [13] | Potency [4] | Potency [6] | Potency [7] | Potency [8] | Potency [9] | Potency [10] | Potency [11]

Nc1ccc(Cl)cc1[N+](=O)[O-]
inactive: Potency [13]

O=C(c1ccccc1)C(Cl)Cl
active: Potency [2] 61.1 µM | Potency [3] 54.5 µM | Potency [5] 38.9 µM
inactive: Potency [1] | Potency [13] | Potency [6] | Potency [8] | Potency [9]

Cc1ccc(N(SC(F)(Cl)Cl)S(=O)(=O)N(C)C)cc1
active: Potency [1] 44.8 µM | Potency [2] 30.6 µM | Potency [3] 24.3 µM | Potency [4] 11 µM | Potency [5] 5.49 µM | Potency [6] 11 µM | Potency [7] 6.92 µM | Potency [8] 6.92 µM | Potency [9] 21.9 µM | Potency [10] 15.5 µM | Potency [11] 17.2 µM | Potency [12] 5.64 µM
inactive: Potency [20] | Potency [14] | outcome [15] | Potency [16] | outcome [17] | Potency [18] | Potency [19] | Potency [13]
